Structures are written as SMILES. Several values for one entry are separate records, joined by “and”; a condition that tells them apart may be missing. Identical values can stand only once. Inconclusive results are not listed. Where a structure was tested more than once in an assay, its records may differ in their call. Activity calls are given as the source filed them. Rule for the calls, unless noted: active = hit-call score of the fitted dose curve at least 0.9, where 1 is the maximum; inactive = score below 0.9.

A short description of assay [1]: ATG_PPRE_CIS: Attagene CIS-FACTORIAL HepG2 Assay for human Peroxisome Proliferator-activated Response Element (PPRE) (AID 2282958). The settings on record: HepG2 PPRE cis-element reporter, Attagene transcription factor profiling; actives raise or lower the signal. In short, it runs like this:
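HepG2 cells transiently transfected with multiplexed cis-element reporter units measure endogenous transcription factor activity. After 24 h compound exposure, reporter mRNA is quantified by RT-PCR, 6-FAM labeling, HpaI digestion and capillary electrophoresis; bidirectional fits are made against DMSO baseline.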

Assay [2] can be described thus: ATG_RORE_CIS: Attagene CIS-FACTORIAL HepG2 Assay for human RAR-related Orphan Receptor Element (RORE) (AID 2282959). The following applies: HepG2 Attagene cis-factorial RORE reporter, mRNA; actives raise or lower the signal. In outline:
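HepG2 cells transiently transfected with multiple cis-element reporter transcription units, exposed to chemical for 24 h. Reporter mRNA quantified by RT-PCR, 6-FAM primer-extension labeling, HpaI digestion and capillary electrophoresis; bidirectional fit versus DMSO baseline.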

Assay [3] concerns the target Transcription factor Sp1 (Homo sapiens) (UniProt P08047). Briefly: ATG_Sp1_CIS: Attagene CIS-FACTORIAL HepG2 Assay for human Specificity Protein 1 (Sp1) (AID 2282961). The settings on record: HepG2 Sp1 cis-reporter transcription, actives raise or lower the signal. In short, it runs like this:
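HepG2 cells transiently transfected with multiple reporter transcription units driven by cis-regulatory elements; Sp1-responsive reporter mRNA measured 24 h after dosing by RT-PCR and capillary electrophoresis fluorescence, fitted bidirectionally against DMSO baseline.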

The nature of assay [4]: ATG_SREBP_CIS: Attagene CIS-FACTORIAL HepG2 Assay for human Sterol Regulatory Element Binding (SREBP) (AID 2282962). The following applies: HepG2 Attagene cis-factorial SREBP reporter, mRNA; actives raise or lower the signal. In outline:
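mRNA induction of transfected cis-promoter reporters in HepG2 cells, 24 h post-dose. Detection: RT-PCR with 6-FAM-labelled products, HpaI digest, capillary electrophoresis. DMSO served as negative control and baseline.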

The target in assay [5] is Signal transducer and activator of transcription 3 (Homo sapiens) (UniProt P40763). Briefly: ATG_STAT3_CIS: Attagene CIS-FACTORIAL HepG2 Assay for human Signal Transducer and Activator of Transcription 3 (STAT3) (AID 2282963). The following applies: HepG2, Attagene cis-factorial STAT3 reporter transcription; actives raise or lower the signal. In short, it runs like this: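 HepG2 cells transiently transfected with multiple cis-element-driven reporter units report endogenous transcription factor activity. After 24 h compound exposure, reporter mRNA is measured by RT-PCR, 6-FAM labelling, HpaI digestion and capillary electrophoresis. Fitted bidirectionally versus DMSO.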
Chain of Signal transducer and activator of transcription 3 (Homo sapiens) (P40763 whole entry, looked up): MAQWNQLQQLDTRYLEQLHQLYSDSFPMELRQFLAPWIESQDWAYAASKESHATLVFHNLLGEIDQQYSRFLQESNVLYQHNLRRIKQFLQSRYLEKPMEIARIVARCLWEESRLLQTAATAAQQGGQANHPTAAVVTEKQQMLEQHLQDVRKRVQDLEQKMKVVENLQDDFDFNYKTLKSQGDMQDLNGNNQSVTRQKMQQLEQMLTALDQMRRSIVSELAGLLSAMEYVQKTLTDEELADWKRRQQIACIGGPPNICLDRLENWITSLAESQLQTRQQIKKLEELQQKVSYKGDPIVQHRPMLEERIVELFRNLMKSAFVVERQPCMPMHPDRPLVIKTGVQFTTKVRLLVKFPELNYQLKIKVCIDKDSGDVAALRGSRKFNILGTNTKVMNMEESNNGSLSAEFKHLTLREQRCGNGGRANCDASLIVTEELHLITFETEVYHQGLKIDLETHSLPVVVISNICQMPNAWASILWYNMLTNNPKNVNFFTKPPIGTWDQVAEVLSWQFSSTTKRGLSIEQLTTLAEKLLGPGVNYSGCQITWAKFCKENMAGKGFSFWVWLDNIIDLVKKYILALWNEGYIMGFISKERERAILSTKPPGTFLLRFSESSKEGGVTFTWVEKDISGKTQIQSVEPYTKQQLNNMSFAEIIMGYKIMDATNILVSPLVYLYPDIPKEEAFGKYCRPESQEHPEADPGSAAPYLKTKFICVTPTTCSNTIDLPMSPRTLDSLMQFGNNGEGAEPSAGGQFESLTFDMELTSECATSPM

Assay [6] is described as follows: ATG_TCF_b_cat_CIS: Attagene CIS-FACTORIAL HepG2 Assay for human T-Cell-Factor with beta-catenin (TCF/b-cat) (AID 2282965). The settings on record: HepG2 TCF/beta-catenin cis-reporter transcription, actives raise or lower the signal. In short, it runs like this:
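HepG2 cells transiently transfected with cis-promoter-driven multiplexed reporter units; reporter mRNA measured 24 h after dosing by RT-PCR, FAM labelling, HpaI digestion and capillary electrophoresis. Bidirectional fitting relative to DMSO baseline.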

A short description of assay [7]: ATG_TGFb_CIS: Attagene CIS-FACTORIAL HepG2 Assay for human Transforming Growth Factor (TGF) (AID 2282967). The following applies: HepG2 Attagene CIS TGFb reporter, mRNA transcription; actives raise or lower the signal. In outline: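 Liver HepG2 line, cis-factorial reporter panel, 24 h dosing. Quantitation: RT-PCR products labeled with 6-FAM, cut with HpaI, resolved by capillary electrophoresis; DMSO-referenced bidirectional analysis.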

The nature of assay [8]: ATG_VDRE_CIS: Attagene CIS-FACTORIAL HepG2 Assay for human Vitamin D Receptor Element (VDRE) (AID 2282968). The settings on record: HepG2 VDRE cis-reporter transcription, actives raise or lower the signal. In short, it runs like this:
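Transiently transfected HepG2 cells carrying cis-regulated reporter transcription units were exposed for 24 h. Reporter mRNA was measured by RT-PCR with fluorescent labelling and capillary electrophoresis, and fitted in both directions against DMSO.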

The target of assay [9] is Steroid hormone receptor ERR1 (Homo sapiens) (UniProt P11474). Briefly: ATG_ERRa_TRANS: Attagene TRANS-FACTORIAL HepG2 Assay for human Estrogen-Related Receptor alpha (ERRa) (AID 2282971; active = hit-call score of the fitted dose curve at least 0.9, where 1 is the maximum). The settings on record: HepG2 Attagene TRANS reporter, ERRa transactivation. In short, it runs like this:
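HepG2 cells transiently transfected with multiplexed GAL4-UAS reporter units reading chimeric ERRa-Gal4 activity; 24 h compound exposure. Reporter mRNA measured by RT-PCR, 6-FAM labelling, HpaI digest and capillary electrophoresis; gain of signal fitted versus DMSO baseline.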

The target of assay [10] is X-box-binding protein 1 (Homo sapiens) (UniProt P17861). Briefly: ATG_Xbp1_CIS: Attagene CIS-FACTORIAL HepG2 Assay for human X-box Binding Protein 1 (XBP1) (AID 2282972). The following applies: HepG2 XBP1 cis-element reporter, Attagene multiplex; actives raise or lower the signal. In outline:
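Fluorescence-labelled cDNA fragments from reporter transcripts, separated by capillary electrophoresis, give the signal. Source: HepG2 cells transfected with promoter-driven reporter units, harvested 24 h post-dose. DMSO served as reference for bidirectional curve fitting.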

Assay [11] can be described thus: ATG_M_19_TRANS: Attagene TRANS-FACTORIAL HepG2 Assay for M19 Transcription Factor (Internal Marker) (AID 2282974; active = hit-call score of the fitted dose curve at least 0.9, where 1 is the maximum). The settings on record: HepG2 Attagene TRANS-FACTORIAL M19 internal marker reporter. In outline: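 HepG2 cells transiently transfected with multiple GAL4-UAS reporter transcription units were exposed to chemicals for 24 h. Reporter mRNA was read by RT-PCR, 6-FAM primer extension, HpaI digestion and capillary electrophoresis; gain of signal fitted relative to DMSO.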

Assay [12] is described as follows: ATG_GAL4_TRANS: Attagene TRANS-FACTORIAL HepG2 Assay for GAL4 (Internal Marker) (AID 2282976; active = hit-call score of the fitted dose curve at least 0.9, where 1 is the maximum). The settings on record: HepG2 Attagene TRANS GAL4 internal marker reporter. In outline:
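HepG2 cells transiently transfected with multiplexed GAL4-UAS reporter constructs were dosed for 24 h. Reporter mRNA was measured by RT-PCR, 6-FAM primer extension, HpaI digestion and capillary electrophoresis, and gain of signal was fitted relative to DMSO.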

Assay [13] has as its target Estrogen-related receptor gamma (Homo sapiens) (UniProt P62508). Briefly: ATG_ERRg_TRANS: Attagene TRANS-FACTORIAL HepG2 Assay for human Estrogen-Related Receptor gamma (ERRg) (AID 2282977; active = hit-call score of the fitted dose curve at least 0.9, where 1 is the maximum;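 note: hits increase reporter signal over DMSO so potencies reflect activators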). The settings on record: HepG2 Attagene TRANS reporter, ERRg transactivation. In outline: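 HepG2 cells transiently transfected with multiplexed GAL4-UAS reporter units driven by chimeric NR-Gal4 proteins; 24 h exposure. Reporter mRNA quantified by RT-PCR, fluorescent labelling, HpaI digestion and capillary electrophoresis; gain of signal vs DMSO.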

Assay [14] concerns the target Glucocorticoid receptor (Homo sapiens) (UniProt P04150). Description: ATG_GR_TRANS: Attagene TRANS-FACTORIAL HepG2 Assay for human Glucocorticoid Receptor (GR) (AID 2282978; active = hit-call score of the fitted dose curve at least 0.9, where 1 is the maximum;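 note: activators score as hits since higher reporter transcript over DMSO is fitted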). The following applies: HepG2 Attagene TRANS GR reporter, mRNA transcription. In short, it runs like this:
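HepG2 cells transiently transfected with multiplexed reporter units in which chimeric NR-GAL4 proteins drive GAL4-UAS reporters; 24 h compound exposure. Reporter mRNA measured by RT-PCR, 6-FAM labelling, HpaI digestion and capillary electrophoresis; gain-of-signal fitted versus DMSO.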

Assay [15] concerns the target Bile acid receptor (Homo sapiens) (UniProt Q96RI1). Description: ATG_FXR_TRANS: Attagene TRANS-FACTORIAL HepG2 Assay for Farnesoid X Receptor (FXR) (AID 2282979; active = hit-call score of the fitted dose curve at least 0.9, where 1 is the maximum;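 note: hits raise reporter mRNA above DMSO so AC50 marks FXR activation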). The following applies: HepG2 Attagene TRANS FXR-GAL4 reporter transcription. In outline:
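HepG2 cells transiently transfected with reporter constructs in which a chimeric FXR-GAL4 protein drives a GAL4-UAS reporter; 24 h compound exposure. Reporter mRNA measured by RT-PCR, FAM labelling, HpaI digestion and capillary electrophoresis; gain-of-signal versus DMSO.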

Assay [16] can be described thus: ATG_Sox_CIS: Attagene CIS-FACTORIAL HepG2 Assay for human SRY-box transcription factor (SOX) (AID 2282960). The settings on record: HepG2 Attagene cis-factorial SOX reporter, mRNA; actives raise or lower the signal. In outline:
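HepG2 cells transiently transfected with cis-element-driven multiple reporter transcription units, dosed 24 h; reporter mRNA measured by RT-PCR, FAM labelling, HpaI digestion and capillary electrophoresis. Bidirectional fit versus DMSO baseline.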

Assay [17] in a line: ATG_TA_CIS: Attagene CIS-FACTORIAL HepG2 Assay for human TA Basal Promoter (AID 2282964). The settings on record: HepG2 Attagene CIS-factorial TA basal promoter reporter; actives raise or lower the signal. In outline: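 Background internal-marker endpoint from a 52-component HepG2 cis-reporter panel. Cells treated 24 h; reporter transcripts quantified via RT-PCR and CE fluorescence against DMSO baseline.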

Assay [18] in a line: ATG_TAL_CIS: Attagene CIS-FACTORIAL HepG2 Assay for human TAL Basal Promoter (AID 2282966).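 Note: background control endpoint measuring basal TAL promoter reporter mRNA not a specific factor.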 The following applies: HepG2 Attagene cis-factorial TAL promoter reporter; actives raise or lower the signal. In short, it runs like this:
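HepG2 cells were transiently transfected with promoter-driven multiplexed reporter units and dosed for 24 h. Reporter mRNA was measured by RT-PCR with capillary electrophoresis fluorescence; bidirectional fits used DMSO as baseline, serving as a background control.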

Chain of Bile acid receptor (Homo sapiens) (Q96RI1 whole entry, looked up, the tested form may be a part): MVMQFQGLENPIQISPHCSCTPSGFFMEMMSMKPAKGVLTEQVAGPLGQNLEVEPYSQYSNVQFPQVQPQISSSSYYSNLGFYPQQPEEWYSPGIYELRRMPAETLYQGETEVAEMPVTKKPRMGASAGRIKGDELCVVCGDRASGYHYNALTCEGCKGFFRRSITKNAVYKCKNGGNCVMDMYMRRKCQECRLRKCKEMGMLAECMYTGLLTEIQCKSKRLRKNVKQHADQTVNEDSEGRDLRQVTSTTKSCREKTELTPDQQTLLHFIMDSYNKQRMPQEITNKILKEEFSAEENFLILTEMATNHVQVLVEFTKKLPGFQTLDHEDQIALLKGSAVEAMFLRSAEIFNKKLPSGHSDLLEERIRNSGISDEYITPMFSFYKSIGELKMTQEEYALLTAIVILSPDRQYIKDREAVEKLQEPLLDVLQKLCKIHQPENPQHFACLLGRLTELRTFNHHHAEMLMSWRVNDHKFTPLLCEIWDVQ
Chain of Glucocorticoid receptor (Homo sapiens) (P04150 whole entry, looked up, the tested form may be a part): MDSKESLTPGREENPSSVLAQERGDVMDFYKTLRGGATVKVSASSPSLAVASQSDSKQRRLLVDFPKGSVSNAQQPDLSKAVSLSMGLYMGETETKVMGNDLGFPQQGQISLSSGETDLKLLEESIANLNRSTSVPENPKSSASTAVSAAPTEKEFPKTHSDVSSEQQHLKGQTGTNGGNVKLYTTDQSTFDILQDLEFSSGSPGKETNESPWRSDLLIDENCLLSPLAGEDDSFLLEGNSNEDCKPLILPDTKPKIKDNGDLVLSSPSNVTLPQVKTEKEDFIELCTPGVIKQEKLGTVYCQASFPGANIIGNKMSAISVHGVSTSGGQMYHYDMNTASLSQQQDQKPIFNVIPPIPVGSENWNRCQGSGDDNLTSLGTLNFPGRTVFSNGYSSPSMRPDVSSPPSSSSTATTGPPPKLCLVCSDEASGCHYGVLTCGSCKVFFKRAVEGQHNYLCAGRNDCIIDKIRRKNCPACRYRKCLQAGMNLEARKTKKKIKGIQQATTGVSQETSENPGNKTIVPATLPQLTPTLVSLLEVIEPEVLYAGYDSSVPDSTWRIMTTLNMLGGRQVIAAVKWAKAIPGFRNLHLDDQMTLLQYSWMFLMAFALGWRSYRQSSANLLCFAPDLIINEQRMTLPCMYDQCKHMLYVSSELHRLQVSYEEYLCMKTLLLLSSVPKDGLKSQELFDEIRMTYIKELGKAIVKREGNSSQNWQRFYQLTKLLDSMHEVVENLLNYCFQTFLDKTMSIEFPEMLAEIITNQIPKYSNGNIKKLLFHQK
Chain of X-box-binding protein 1 (Homo sapiens) (P17861 whole entry, looked up, the tested form may be a part): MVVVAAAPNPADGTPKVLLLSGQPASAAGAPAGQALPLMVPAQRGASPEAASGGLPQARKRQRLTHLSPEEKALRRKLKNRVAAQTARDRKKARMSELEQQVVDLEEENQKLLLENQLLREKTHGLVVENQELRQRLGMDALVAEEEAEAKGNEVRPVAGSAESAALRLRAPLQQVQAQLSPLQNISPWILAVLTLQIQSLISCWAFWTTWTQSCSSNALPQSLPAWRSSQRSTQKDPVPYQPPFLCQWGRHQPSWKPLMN
Chain of Transcription factor Sp1 (Homo sapiens) (P08047 whole entry, looked up): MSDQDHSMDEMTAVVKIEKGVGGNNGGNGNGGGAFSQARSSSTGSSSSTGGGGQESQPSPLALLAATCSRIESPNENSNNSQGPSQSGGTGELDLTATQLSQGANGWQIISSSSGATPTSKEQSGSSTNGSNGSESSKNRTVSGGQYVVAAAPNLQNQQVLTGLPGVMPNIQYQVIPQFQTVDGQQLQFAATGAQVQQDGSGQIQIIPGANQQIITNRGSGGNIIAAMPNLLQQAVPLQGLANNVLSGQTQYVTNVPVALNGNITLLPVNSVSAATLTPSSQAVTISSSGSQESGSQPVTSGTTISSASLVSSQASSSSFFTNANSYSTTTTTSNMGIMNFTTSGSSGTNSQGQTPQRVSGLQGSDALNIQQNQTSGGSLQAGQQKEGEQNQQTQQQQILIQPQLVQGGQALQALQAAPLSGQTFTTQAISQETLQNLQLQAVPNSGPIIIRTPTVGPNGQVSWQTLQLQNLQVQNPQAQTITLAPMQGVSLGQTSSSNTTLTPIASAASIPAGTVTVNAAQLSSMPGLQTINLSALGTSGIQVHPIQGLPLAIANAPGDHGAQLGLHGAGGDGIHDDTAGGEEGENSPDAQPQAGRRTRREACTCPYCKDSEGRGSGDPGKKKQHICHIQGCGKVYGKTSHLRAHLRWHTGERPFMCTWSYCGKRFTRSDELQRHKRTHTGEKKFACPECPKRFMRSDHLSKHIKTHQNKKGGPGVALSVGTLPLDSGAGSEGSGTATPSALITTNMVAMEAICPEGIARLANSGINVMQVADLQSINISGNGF
Chain of Steroid hormone receptor ERR1 (Homo sapiens) (P11474 whole entry, looked up, the tested form may be a part): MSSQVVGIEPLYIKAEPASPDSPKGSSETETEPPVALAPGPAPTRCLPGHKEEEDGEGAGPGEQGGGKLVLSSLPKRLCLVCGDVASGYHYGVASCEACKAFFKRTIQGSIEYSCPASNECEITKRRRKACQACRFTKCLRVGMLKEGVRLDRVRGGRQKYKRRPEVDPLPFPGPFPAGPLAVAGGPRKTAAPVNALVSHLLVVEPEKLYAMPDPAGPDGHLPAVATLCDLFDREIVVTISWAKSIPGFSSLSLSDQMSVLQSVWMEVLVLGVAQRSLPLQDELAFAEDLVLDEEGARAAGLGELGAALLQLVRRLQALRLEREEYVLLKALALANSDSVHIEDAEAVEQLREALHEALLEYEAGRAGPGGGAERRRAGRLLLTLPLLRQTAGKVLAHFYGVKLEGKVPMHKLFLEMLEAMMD
Chain of Estrogen-related receptor gamma (Homo sapiens) (P62508 whole entry, looked up, the tested form may be a part): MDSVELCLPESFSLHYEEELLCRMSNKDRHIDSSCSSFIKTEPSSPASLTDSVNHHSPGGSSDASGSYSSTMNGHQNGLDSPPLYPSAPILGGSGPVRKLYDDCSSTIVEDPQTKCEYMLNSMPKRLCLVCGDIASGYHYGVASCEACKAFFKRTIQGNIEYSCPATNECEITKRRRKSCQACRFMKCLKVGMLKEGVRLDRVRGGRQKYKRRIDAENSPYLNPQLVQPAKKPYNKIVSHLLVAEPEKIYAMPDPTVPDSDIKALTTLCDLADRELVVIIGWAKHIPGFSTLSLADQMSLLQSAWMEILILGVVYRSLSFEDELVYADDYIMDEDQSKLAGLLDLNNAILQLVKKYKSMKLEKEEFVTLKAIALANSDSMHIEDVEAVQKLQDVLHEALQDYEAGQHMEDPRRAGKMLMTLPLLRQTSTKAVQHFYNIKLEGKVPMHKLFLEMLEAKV

Take `O=C1C2(Cl)C3(Cl)C4(Cl)C(Cl)(Cl)C5(Cl)C3(Cl)C1(Cl)C5(Cl)C24Cl` (stereo not given): the AC50 in assay [1] was 14 µM (active); in assay [3] it was 5.85 µM (active); in assay [5], 5.58 µM (active); in assay [6], 17.7 µM (active); in assay [8], 13.1 µM (active); in assay [10], 15.9 µM (active). Moreover, in assay [15], the AC50 was 4.29 µM (active) and 8.79 µM (active) and 10.4 µM (active). The outcome in assay [1], in [2], in assay [3], in assay [4], in assay [5] and in [6] was inactive. Also, the compound was classed as inactive in assay [7], in assay [8], in [9], in assay [10], in [11] and in assay [12]. Further, the result in assay [13], in [14] and in assay [15] was inactive.
With `O=C(O)C(Cl)(Cl)Cl`, the result in assay [1], in assay [2], in assay [16], in [3], in [4] and in [5] was inactive. For the same compound, the compound was classed as inactive in assay [17], in [6], in assay [18], in assay [7], in assay [8] and in assay [10]. Further, the call in assay [11] and in assay [12] was inactive.
On to `CC(=O)[O][Hg][c]1ccccc1`, for which the compound was classed as inactive in [1], in assay [16], in assay [4], in assay [5], in assay [17] and in [6]. Further, the compound was classed as inactive in assay [18], in [7], in [9] and in [15]. For the same compound, the AC50 in assay [2] was 3.71 µM (active); in assay [3], 2.87 µM (active); in assay [8], 3.71 µM (active); in assay [10], 3.71 µM (active).

A word on the AC50: it is the midpoint of the concentration-response curve, whichever way the signal moves.

The values above are taken from PubChem BioAssay (EPA / NIEHS).
